Reference: paper PMC11062922 (Nature Chemical Biology, 2023)
Like-named read-outs stand apart in the source and are kept apart here.

Assays:
Set-up in all cases: species or system human, MV4-11 + K-562 + COLO205 + SK-N-BE2 + OVCAR-8
GSK3A = conditions: read-out: apparent Kd, n = 1
GSK3B = conditions: read-out: apparent Kd, n = 1
HSP90B1 = conditions: read-out: apparent Kd, compound concentrations: 100 nM and 1000 nM (sheet 'Samples'), n = 1
PIK3C3 = conditions: read-out: apparent Kd; compound concentrations: 100 nM and 1000 nM (sheet 'Samples'), CATDS: 0.26990158235455203; n = 1
PIK3CB = conditions: read-out: apparent Kd; compound concentrations: 100 nM and 1000 nM (sheet 'Samples'), CATDS: 0.57413084763850397; n = 1
IRAK3 = conditions: read-out: apparent Kd; compound concentrations:100 nM and 1000 nM (sheet 'Samples'); n = 1
STK16 = conditions: read-out: apparent Kd; compound concentrations:100 nM and 1000 nM (sheet 'Samples'); n = 1
PRKCA = conditions: read-out: apparent Kd, n = 1
PRKCB = conditions: read-out: apparent Kd, n = 1
PRKCD = conditions: read-out: apparent Kd, n = 1
PRKCQ = conditions: read-out: apparent Kd, n = 1
RPS6KA6 = conditions: read-out: apparent Kd, n = 1
RPS6KB1 = conditions: read-out: apparent Kd, n = 1
ICK = conditions: read-out: apparent Kd; compound concentrations: 100 nM and 1000 nM (sheet 'Samples'), CATDS: 0.23248137577465; n = 1
HCK = conditions: read-out: apparent Kd; compound concentrations: 100 nM and 1000 nM (sheet 'Samples'), CATDS: 0.18431163144464899; n = 1
MAPK14 = conditions: read-out: apparent Kd; compound concentrations: 100 nM and 1000 nM (sheet 'Samples'), CATDS: 0.18472106160443499; n = 1
MDN1 = conditions: read-out: apparent Kd; compound concentrations: 100 nM and 1000 nM (sheet 'Samples'), CATDS: 0.171379045218121; n = 1
RET = conditions: read-out: apparent Kd; compound concentrations: 100 nM and 1000 nM (sheet 'Samples'), CATDS: 0.22274296302997099; n = 1
YES1 = conditions: read-out: apparent Kd; compound concentrations: 100 nM and 1000 nM (sheet 'Samples'), CATDS: 0.26066512285863302; n = 1
MERTK = conditions: read-out: apparent Kd; compound concentrations:100 nM and 1000 nM (sheet 'Samples'); n = 1
PRKCI = conditions: read-out: apparent Kd; compound concentrations: 100 nM and 1000 nM (sheet 'Samples'), CATDS: 6.3639374568516094E-2; n = 1
JAK2 = conditions: read-out: apparent Kd; compound concentrations: 100 nM and 1000 nM (sheet 'Samples'), CATDS: 1; n = 1
SLK = conditions: read-out: apparent Kd; compound concentrations:100 nM and 1000 nM (sheet 'Samples'); n = 1
[1] = compound concentrations:100 nM and 1000 nM (sheet 'Samples')

## O=C(Nc1n[nH]c2cc(-c3ccco3)ccc12)C1CC1 [SB-737447]
GSK3A; [1]
  potency estimated from few doses: 0.498 µM
GSK3B; [1]
  potency estimated from few doses: 0.645 µM

## O=c1cc(N2CCOCC2)nc2n(Cc3cccc(Cl)c3Cl)c3ccccc3n12 [GSK2299009A]
HSP90B1; CATDS: 0.28143783483282298
  potency estimated from few doses: 1.04 µM
PIK3C3
  potency estimated from few doses: 1.17 µM
PIK3CB
  potency estimated from few doses: 0.251 µM

## O=C(Nc1ccccc1F)NC1CCN(c2ccnc(Nc3ccc(F)cc3)n2)C1 (stereo not drawn) [GSK1379722A]
HSP90B1; CATDS: 1
  potency estimated from few doses: 0.875 µM

## COc1cc(C=NNc2ncnc3c2cnn3-c2ccccc2)ccc1O [GW513184X]
IRAK3
  potency estimated from few doses: 1.31 µM
STK16
  potency estimated from few doses: 1.95 µM

## CN(C)CC1CCn2c(c(C3=C(c4cn(C)c5ccccc45)C(=O)NC3=O)c3ccccc32)C1 (stereo not drawn) [RO0318830-000]
GSK3A; [1]
  potency estimated from few doses: 0.0438 µM
GSK3B; [1]
  potency estimated from few doses: 0.0534 µM
PRKCA; compound concentrations: 100 nM and 1000 nM (sheet 'Samples'), CATDS: 0.195929094272485
  potency estimated from few doses: 0.0302 µM
PRKCB; [1]
  potency estimated from few doses: 0.0885 µM
PRKCD; [1]
  potency estimated from few doses: 0.0345 µM
PRKCQ; [1]
  potency estimated from few doses: 0.123 µM
RPS6KA6; [1]
  potency estimated from few doses: 0.0568 µM
RPS6KB1; [1]
  potency estimated from few doses: 1.6 µM

## COc1cccc2c1c(C1=C(c3cn(C)c4ccccc34)C(=O)NC1=O)cn2C [RO0317494-000]
GSK3A; compound concentrations: 100 nM and 1000 nM (sheet 'Samples'), CATDS: 0.489076637072761
  potency estimated from few doses: 0.149 µM
GSK3B; compound concentrations: 100 nM and 1000 nM (sheet 'Samples'), CATDS: 0.37680240996491099
  potency estimated from few doses: 0.241 µM
ICK
  potency estimated from few doses: 0.912 µM

## COc1cc(Nc2nccc(-c3c(-c4cccc(NC(=O)c5c(F)cccc5F)c4)nn4ccccc34)n2)cc(OC)c1OC [GSK323521A]
HCK
  potency estimated from few doses: 1.57 µM
MAPK14
  potency estimated from few doses: 1.56 µM
MDN1
  potency estimated from few doses: 1.86 µM
RET
  potency estimated from few doses: 1.07 µM
YES1
  potency estimated from few doses: 0.812 µM

## O=C(Nc1n[nH]c2nc(-c3cccs3)c(Br)cc12)C1CCCC1 [SB-743341]
GSK3A; [1]
  potency estimated from few doses: 0.529 µM
GSK3B; [1]
  potency estimated from few doses: 1.07 µM
MERTK
  potency estimated from few doses: 1.72 µM

## Cl.Cn1cc(C2=C(c3c4n(c5ccccc35)CCC(CN)C4)C(=O)NC2=O)c2ccccc21 (stereo not drawn) [RO0318425-001]
GSK3A; compound concentrations: 100 nM and 1000 nM (sheet 'Samples'), CATDS: 7.9505519232768704E-2
  potency estimated from few doses: 0.383 µM
GSK3B; compound concentrations: 100 nM and 1000 nM (sheet 'Samples'), CATDS: 0.10826194795631
  potency estimated from few doses: 0.122 µM
PRKCA; compound concentrations: 100 nM and 1000 nM (sheet 'Samples'), CATDS: 0.4123063070702
  potency estimated from few doses: 0.00881 µM
PRKCB; compound concentrations: 100 nM and 1000 nM (sheet 'Samples'), CATDS: 0.195628585726322
  potency estimated from few doses: 0.03 µM
PRKCD; compound concentrations: 100 nM and 1000 nM (sheet 'Samples'), CATDS: 0.18341156503501599
  potency estimated from few doses: 0.0341 µM
PRKCI
  potency estimated from few doses: 1.63 µM
PRKCQ; compound concentrations: 100 nM and 1000 nM (sheet 'Samples'), CATDS: 0.13479681678754199
  potency estimated from few doses: 0.0675 µM
RPS6KA6; compound concentrations: 100 nM and 1000 nM (sheet 'Samples'), CATDS: 9.8162959720225998E-2
  potency estimated from few doses: 0.167 µM
RPS6KB1; compound concentrations: 100 nM and 1000 nM (sheet 'Samples'), CATDS: 7.7658945876463797E-2
  potency estimated from few doses: 0.429 µM

## COC(=O)Nc1nc2ccc(S(=O)(=O)c3ccc(NC(=O)Nc4cc(C(F)(F)F)ccc4F)cc3)cc2[nH]1.Cl [GW680908A]
JAK2
  potency estimated from few doses: 0.356 µM

## Cn1cc(C2=C(c3c4n(c5ccccc35)CCC(CN)CC4)C(=O)NC2=O)c2ccccc21 (stereo not drawn) [RO0319371-000]
GSK3A; [1]
  potency estimated from few doses: 0.608 µM
GSK3B; [1]
  potency estimated from few doses: 0.504 µM
PRKCA; [1]
  potency estimated from few doses: 0.0222 µM
PRKCB; compound concentrations: 100 nM and 1000 nM (sheet 'Samples'), CATDS: 0.217434450418582
  potency estimated from few doses: 0.0523 µM
PRKCD; [1]
  potency estimated from few doses: 0.0316 µM
RPS6KA6; [1]
  potency estimated from few doses: 0.342 µM
RPS6KB1; [1]
  potency estimated from few doses: 0.306 µM
SLK
  potency estimated from few doses: 2.12 µM
